Mito fusion act: inhibitors of mitochondrial division or activators of mitochondrial fusion | S. cerevisiae fusion-defective mutant growth rescue, CellTiterGlo 48 h | Potency, µM (series often up to 46.1 µM), actives largely listed as activators | actives 0.23% (n = 320,000) | AID 485298; further: nearly all actives have a fitted effect of over 45% in size
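Compounds are tested for their ability to restore growth of mitochondrial fusion-defective yeast strains at non-permissive 37C in YPEG medium over 48 hours. Viability is quantified by luciferase luminescence.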
AT treatment: potential ataxia-telangiectasia treatment. F2112 A-T fibroblasts, KAP-1 phosphorylation AlphaLISA; neocarzinostatin DNA damage 30 min before lysis. Potency, µM (highest dose often 57.5 µM), usual class: activators. actives 0.19% (n = 320,000). AID 485349; further: nearly all actives have a fitted effect of over 45% in size
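ATM-like activity read as KAP-1 phosphorylation via AlphaLISA donor/acceptor antibody pairs after lysis and 6 hr at 25C. Cells were ATM-null patient fibroblasts (F2112, hTERT), dosed 60 min, then exposed to the DSB inducer NCS for 30 min.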
Eya2 phos inh: Eya2 (human) phosphatase inhibition. O00167. recombinant Eya2, OMFP fluorescence dephosphorylation (OMFP is methylfluorescein phosphate). Potency, µM (series often up to 76.9 µM), usual class: inhibitors. actives 0.006% (n = 330,000). AID 488837
Target sequence (O00167 whole entry, looked up): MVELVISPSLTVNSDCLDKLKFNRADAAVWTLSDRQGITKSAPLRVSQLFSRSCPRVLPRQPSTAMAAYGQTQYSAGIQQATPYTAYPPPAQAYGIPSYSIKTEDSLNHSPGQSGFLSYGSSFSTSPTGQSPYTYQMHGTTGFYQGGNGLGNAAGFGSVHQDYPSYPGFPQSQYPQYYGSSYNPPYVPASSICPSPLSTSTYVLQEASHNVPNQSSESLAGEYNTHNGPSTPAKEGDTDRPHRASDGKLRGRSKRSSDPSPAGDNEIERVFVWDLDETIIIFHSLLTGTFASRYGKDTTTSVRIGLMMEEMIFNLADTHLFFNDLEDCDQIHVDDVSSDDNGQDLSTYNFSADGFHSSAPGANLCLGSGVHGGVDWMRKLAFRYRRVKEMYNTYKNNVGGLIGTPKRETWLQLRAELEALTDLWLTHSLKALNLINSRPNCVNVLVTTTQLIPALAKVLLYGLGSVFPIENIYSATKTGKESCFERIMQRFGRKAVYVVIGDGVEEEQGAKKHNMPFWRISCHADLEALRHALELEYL
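Eya2 protein (added as 0.2 uM solution) was preincubated with compound for 10 min at ambient temperature in 50 mM HEPES pH 7.5, 50 mM NaCl, 5 uM MgCl2, 0.05% BSA, 1 mM DTT. OMFP (added at 50 uM) then reacted 10 min; fluorescence read at 485/525 nm.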
N370S GC mod: N370S glucocerebrosidase modulation, Gaucher chaperone candidate; P04062; N370S GC spleen homogenate, 4MU-glucoside fluorescence; Potency, µM (titrated, usually from 59.4 µM), hits mostly inhibitors; actives 0.092% (n = 330,000)
Numbers stand for hits. An excerpt weighted towards active compounds, which were near 0.47% of everything screened. The call rests on the fitted dose curve; in most records, active means well fitted curve in the direction sought with a large enough effect; inconclusive means small, poorly fitted or top-dose-only effect, or another doubt; inactive means no such curve, though single readings can be large; an effect the other way counts as inactive or inconclusive.

For COc1ccc(NC(=S)N(CCCN2CCOCC2)Cc2cn(C)c3ccccc23)cc1 the results were Mito fusion act inactive, AT treatment inactive, Eya2 phos inh inactive and N370S GC mod inactive.
`CCOc1ccc(S(=O)(=O)Nc2ccc(C(=O)NCC(c3ccco3)N3CCCCC3)cc2)cc1` (stereo unspecified) gave Mito fusion act inactive, AT treatment inactive, Eya2 phos inh inactive and N370S GC mod inconclusive.
`O=C(OCCNc1nc(-c2ccccc2)nc2ccccc12)c1cccnc1` gave Mito fusion act inactive, AT treatment inactive, Eya2 phos inh inactive and N370S GC mod 7.1µM.
CCC(C)Sc1cccc(-c2nc3cc(C)ccn3c2NCc2ccccc2)c1 (stereo unspecified) was read as Mito fusion act inactive, AT treatment 22.4µM, Eya2 phos inh inactive and N370S GC mod inconclusive.
For Cc1cc(C)c(C#N)c(SCc2ccc(C(=O)O)cc2)n1 the results were Mito fusion act inactive, AT treatment inactive, Eya2 phos inh inactive and N370S GC mod inactive.
Screening CC(=O)c1sc(Nc2nc3cc4c(cc3s2)OCO4)nc1C returned Mito fusion act inactive, AT treatment inactive, Eya2 phos inh inactive and N370S GC mod inactive.
Cc1nc2c(ccc3nc(NC(=O)C(c4ccccc4)c4ccccc4)sc32)s1 was read as Mito fusion act 7.1µM, AT treatment inactive, Eya2 phos inh inactive and N370S GC mod inactive.
`O=C(c1ccco1)N1CCN(C(=O)c2cnn3cccnc23)CC1` gave Mito fusion act inactive, AT treatment inactive, Eya2 phos inh inactive and N370S GC mod inactive.
CC(=O)c1cccc(OCC(O)CNCC2COc3ccccc3O2)c1 (stereo unspecified) was read as AT treatment 50µM, Eya2 phos inh inactive and N370S GC mod inconclusive.
CCOC(=O)c1cc(C#N)c(Oc2ccccc2)nc1-c1ccccc1 was read as Mito fusion act 12.6µM, AT treatment inactive, Eya2 phos inh inactive and N370S GC mod inactive.
For CCCCCc1ccc(C2=NNC(=O)CC2)cc1 the results were Mito fusion act inactive, AT treatment inactive, Eya2 phos inh inactive and N370S GC mod inactive.
Cc1ccccc1Nc1nc(NCc2ccco2)c2ccccc2n1 was read as Mito fusion act inconclusive, AT treatment inactive, Eya2 phos inh inactive and N370S GC mod 20µM.
Screening O=C(C[C@H]1C[C@H](C(=O)N2CCCCC2)[C@@]2(CCc3ccccc3)c3[nH]c4cc(-c5ccco5)ccc4c3CCN2C1=O)NCCN1CCOCC1 returned AT treatment inactive and Eya2 phos inh inactive.
`O=S(=O)(c1ccccc1F)N1CCC(Oc2ccc(-n3cnnn3)cc2)CC1` gave Mito fusion act 10µM, AT treatment inactive, Eya2 phos inh inactive and N370S GC mod inactive.
COc1ccc2nc(NC(=O)c3ccccc3C(=O)O)sc2c1 was read as Mito fusion act inactive, AT treatment inactive, Eya2 phos inh inactive and N370S GC mod inactive.
`CCOC(=O)C(=O)Nc1nnc(Cc2ccc(OC)c(OC)c2)s1` gave Mito fusion act inactive, AT treatment 28µM, Eya2 phos inh inactive and N370S GC mod inactive.
For O=C(O)c1ccc(-c2nc(-c3cccc(C(F)(F)F)c3)cs2)cc1 the results were Mito fusion act inactive, AT treatment inactive, Eya2 phos inh inactive and N370S GC mod inactive.
Screening O=C(CN1C(=O)c2cccc([N+](=O)[O-])c2C1=O)NCc1ccccc1 returned Mito fusion act inactive, AT treatment 3.2µM, Eya2 phos inh inactive and N370S GC mod inactive.
For CC(=O)N1c2ccc(S(=O)(=O)NCCC(=O)N3CCCC(C)C3)cc2CC1C (stereo unspecified) the results were Mito fusion act 11µM, AT treatment inactive, Eya2 phos inh inactive and N370S GC mod inactive.
CC(C)CN(CC(C)C)C(=O)c1cc2c(=O)n3ccccc3nc2s1 was read as Mito fusion act inactive, AT treatment 13µM, Eya2 phos inh inactive and N370S GC mod inconclusive.
For COC(=O)c1c(N(S(C)(=O)=O)S(C)(=O)=O)sc2c1CCN(c1ncc(C(F)(F)F)cc1Cl)C2 the results were Mito fusion act inactive, AT treatment inactive, Eya2 phos inh inactive and N370S GC mod inconclusive.
For O=C(CSc1nnc(-c2ccc(O)cc2)o1)Nc1ccccc1Br the results were Mito fusion act inactive, AT treatment inactive, Eya2 phos inh inactive and N370S GC mod inactive.

From PubChem
